Screens as filed in PubChem BioAssay.
Shown are actives, neighbours in structure and some others; about 5.7% of the full set was active somewhere.
Myeloid diff MLP: promotes myeloid progenitor differentiation; ER-HoxA9 myeloid progenitors, lysozyme-GFP differentiation, flow cytometry; calls only at 10 µM; 360,000 tested, 1% active; AID 624256;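 active = normalized GFP-positive differentiation at or above the plate's own cutoff, the solvent-only control mean plus 3 SD; inconclusive = no clear call, values can overlap the other calls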;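 also: cells exposed to compound for four days before flow analysis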
GRIN3A LBD mod: modulates the human NR3A ligand-binding domain. 340,000 tested, 2.5% active. AID 1259313. NR3A LBD differential scanning fluorimetry, Tm shift; 0% = protein alone, 100% = glycine-bound protein. Tm shift relative to glycine control, % at 25 µM;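 active = melting temperature shift of at least 10% of the positive control shift, at one fixed dose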
rCAG binder: binds r(CAG) RNA repeats; inhibition, % at 3 µM; 370,000 tested, 1.3% active; r(CAG) RNA repeat, TO-PRO-1 dye displacement fluorescence;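 active = inhibition above the plate cutoff, the mean of all test compounds on that plate plus 3 SD, cut at about 35% in these data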;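 also: 0% = DMSO alone and 100% = 100 µM mitoxantrone as full dye displacement; higher means more dye released from RNA so lower well fluorescence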
FAS-TE inh: blocks the thioesterase domain of human fatty acid synthase | P49327 | recombinant FAS-TE, OMFH fluorogenic substrate, fluorescence endpoint | inhibition, % at 15 µM | 360,000 tested, 0.67% active | AID 602261;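 active = compounds whose normalised, plate-corrected inhibition of enzyme fluorescence in the single-dose primary screen is 50% or more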;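 also: 0% = DMSO with enzyme and 100% = substrate without enzyme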
MPTP inh: inhibitors of mitochondrial permeability transition pore; isolated mouse mitochondria, Ca2+ swelling absorbance, 30 min; inhibition, % at 10 µM; 360,000 tested, 1.4% active; AID 602449;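 active = inhibition of 50% or more, scaled per plate between neutral and stimulator controls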;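 also: 0% = DMSO wells given calcium and 100% = 1 mM EGTA wells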
FAS-TE conf: FAS thioesterase (human) inhibition, confirmation | recombinant FAS-TE, OMFH fluorogenic substrate, fluorescence | 2,300 tested, 45% active | inhibition, % at 15 µM | shares compounds with FAS-TE inh;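 active = compounds inhibiting the enzyme by at least 50% at 15 µM in any one of the replicates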;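 also: 0% = enzyme with DMSO only and 100% = wells lacking enzyme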
MPTP counter: membrane potential counter-screen of mitochondrial pore inhibitors; AID 624504; inhibition, % at 10 µM; 5,000 tested, 78% active; isolated mitochondria, Rhodamine 123 fluorescence; shares compounds with MPTP inh; in the data active = inhibition above about 22%;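 also: 0% = DMSO vehicle and 100% = positive control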
MPTP abs DR: dose response confirmation of mitochondrial permeability transition pore inhibitors | isolated mitochondria swelling, absorbance | IC50, µM | 780 tested, 58% active | shares compounds with MPTP inh; in the data active = IC50 below about 20 µM
MPTP cs DR: active in counter-screen for permeability transition pore inhibitors | shares compounds with MPTP inh | isolated mitochondria counterscreen, fluorescence read-out | IC50, µM | 780 tested, 49% active | AID 651564; in the data active = IC50 below about 80 µM
rCAG bind conf: r(CAG) RNA repeat binding, confirmation. AID 652065. inhibition, % at 3 µM. 4,300 tested, 70% active. shares compounds with rCAG binder. TO-PRO-1 dye displacement fluorescence;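 active = inhibition above a per-plate cutoff, the mean inhibition of sample wells plus 3 SD, cut at about 35% in these data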;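 also: loss of TO-PRO-1 fluorescence as compound displaces dye from 1x1 AA loop RNA; 0% = DMSO only wells and 100% = 100 µM mitoxantrone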
DNA CAG counter: disrupts DNA CAG TO-PRO-1 complex, flagging rCAG hits. shares compounds with rCAG binder. d(CAG) DNA oligo TO-PRO-1 dye displacement, fluorescence. inhibition, % at 3 µM. 4,300 tested, 94% active. AID 652068;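 active = inhibition above its plate's cutoff, the mean test-well inhibition plus 3 SD, cut at about 4.8% in these data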;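 also: 0% = DNA dye mix with DMSO and 100% = 100 µM mitoxantrone; hits displace the dye from DNA and so lower well fluorescence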
* = called active by the depositor; i = inactive; ? = inconclusive; . = not tested or not shown; + = active, no number; ! = not confirmed by another sample.

SMILES	Myeloid diff MLP	GRIN3A LBD mod	rCAG binder	FAS-TE inh	MPTP inh	MPTP counter	others
NNC(N)=O	i	-2	0	4	0	.
O=C(Nc1ccc(Cl)cc1)O/N=C(\c1ccccc1)c1ccccn1	i	11*	-1	0	87*	101*
C/C(=N\N1CCCCC1c1cccnc1)c1c(O)n(C2CCCCC2)c(=S)[nH]c1=O (stereo not drawn)	i	-7	-3	70*	-4	.	FAS-TE conf=10
COc1cccc(CCNCc2ccc(SC)cc2)c1	i	-9	1	-6	88*	-11	MPTP abs DR=13*;MPTP cs DR=>80
Oc1ccc(C2NCc3ccccc3-n3cccc32)cc1Cl (stereo not drawn)	i	0	3	-1	84*!	-15	MPTP abs DR=i;MPTP cs DR=>80
Cc1cccc(C)c1-n1nnnc1C(c1cccc2ccccc12)N1CCC(n2c(=O)[nH]c3ccccc32)CC1 (stereo not drawn)	i	.	4	86*	1	.	FAS-TE conf=17
CCN(CCCl)c1cc(CN(C)C)cc(NC(=O)c2ccc(C(=O)Nc3cc(CN(C)C)cc(N(CC)CCCl)c3)cc2)c1	?	-2	4	51*	82*	-32	FAS-TE conf=45
CCC(c1nnnn1-c1ccc2c(c1)OCCO2)N1CCC2(CC1)C(=O)NCN2c1ccccc1 (stereo not drawn)	i	.	2	5	0	.
CCOc1ccc(N2C(=O)NC(=O)/C(=C\c3ccc(N4CCCCC4)o3)C2=O)cc1	i	-12	-24	-14	1	.
CC(C)CCP(=O)(O)O	.	.	2	.	.	.
Cc1cccc(N2C(=O)NC(=O)/C(=C/c3ccc([N+](=O)[O-])o3)C2=O)c1	.	-4	.	.	.	.
Oc1c(Br)c(Br)c(Br)c(Br)c1Br	i	32*	.	60*	67*	87*	FAS-TE conf=72*
CCOC(=O)C1(c2ccccc2)CCN(CCC(=O)Nc2cccc(Br)c2)CC1	i	-5	-6	16	77*	11
Oc1c(Br)cc(Br)cc1Br	i	3	1	0	1	.
C=CCN(CC#CCO)Cc1ccc(OC)cc1OC	.	.	2	.	.	.
CC(N)Cc1c[nH]c2ccc(OCc3cccs3)cc12 (stereo not drawn)	i	-1	10	-3	82*	-11	MPTP abs DR=9.8*;MPTP cs DR=>80
O=C1NC(=O)C(=Cc2ccc(Sc3ccccc3)o2)C(=O)N1	i	-1	7	-1	24	.
CSc1ccc(C(=O)C2CCCN(Cc3cc4ccccc4[nH]3)C2)cc1 (stereo not drawn)	i	-7	-1	10	58*	-8	MPTP abs DR=5.9*;MPTP cs DR=25*
Cc1[nH]c2c(C(F)(F)F)cccc2c1CCN	i	-1	2	-4	73*	-7	MPTP abs DR=i;MPTP cs DR=>80
COC(=O)C1=C(c2cccc(OCc3ccccc3)c2)C[C@@H]2CC[C@H]1N2C(=O)NCc1ccccc1	i	-1	-2	12	1	.
Cc1ccc(Cl)cc1N1CCN(CCN)CC1	i	-3	3	-15	78*	-8	MPTP abs DR=12*;MPTP cs DR=>80
O=[N+]([O-])c1cccc(CN2CC=C(c3ccc(F)cc3)CC2)c1	i	5	-2	57*	1	.	FAS-TE conf=53*
N#CCC[C@@H]1CC[C@]2(CCCN(Cc3ccccn3)C2)O1	.	.	-1	.	.	.
CN1C[C@@H]2C[C@@H](c3cccn3-c3ccccn3)N3CCC[C@@]23C1=O	i	-1	1	-7	-1	.
COC(=O)C1=C(c2ccc(F)cc2F)C[C@@H]2CC[C@H]1N2C(=O)NCc1ccco1	i	0	4	-2	0	.
SMILES	Myeloid diff MLP	GRIN3A LBD mod	rCAG binder	FAS-TE inh	MPTP inh	MPTP counter	others
Cc1ccc(C[n+]2c(-c3ccc(C)cc3)cc(-c3ccc(C)cc3)cc2-c2ccc(C)cc2)cc1	?	-41	.	-10	93*	116*
O=C1NCN(c2ccccc2)C12CCN(C(CCc1ccccc1)c1nnnn1-c1ccc3c(c1)OCCO3)CC2 (stereo not drawn)	i	.	9	65*	-1	.	FAS-TE conf=22
Cc1nc(N2CCN(Cc3ccc4c(c3)OCO4)CC2)[nH]c(=O)c1C	i	1	-4	-4	0	.
COC1CC2C=C(C)C=CC=CC(=O)NC(c3ccccc3)CC=CCCC(O)CC(=O)C2=C1O (stereo not drawn)	.	.	25	0	-2	.
O=c1oc2ccccc2c(O)c1C(c1ccc([N+](=O)[O-])cc1)c1c(O)c2ccccc2oc1=O	i	-1	96*	76*	42	.	FAS-TE conf=82*;rCAG bind conf=94*;DNA CAG counter=76*
CNCC(O)c1cccc(OC(=O)c2ccccc2C)c1 (stereo not drawn)	i	-1	8	-10	61*	-5	MPTP abs DR=8.9*;MPTP cs DR=>80
CN1CCN(c2cc(N3CCCCCC3)c(F)cc2[N+](=O)[O-])CC1	i	3	-2	-3	52*	-6	MPTP abs DR=13*;MPTP cs DR=>80
Nc1nc(Cl)nc2c1ncn2C1CCC(CO)O1 (stereo not drawn)	i	.	1	-6	-1	.
O=c1[nH]c2ccccc2n1C1CCN(C(c2ccccc2OC(F)(F)F)c2nnnn2Cc2ccccc2)CC1 (stereo not drawn)	i	.	9	38	-1	.
COc1ccc(NC(=O)c2cn(CCC#N)nc2-c2cccc(Br)c2)cc1	i	-7	2	4	0	.
COC(=O)C1CC(OC(C)=O)C(=O)[C@H]2C1(C)CC[C@H]1C(=O)OC(c3ccoc3)CC12C (stereo partly drawn)	.	.	3	.	.	.
COc1ccc(CCNCc2ccccc2)cc1	i	0	1	-5	0	.
C/C(=N\NC(=O)c1ccncc1)c1c(O)n(Cc2ccccc2)c(=O)[nH]c1=O	i	1	12	-2	0	.
C[C@@H]1CN([C@H](C)CO)C(=O)c2c(c3ccccc3n2C)-c2ccccc2CO[C@H]1CN(C)Cc1ccc2c(c1)OCCN2C	i	.	1	-4	-2	.
CCCCCn1c(=O)c(C(=O)Nc2cnccn2)c(O)c2ccccc21	.	-6	4	7	3	.
CSc1ncc(/C=C2/C(=O)NC(=O)N(C3CCCCC3)C2=O)cn1	i	-2	16	2	90*	-10	MPTP abs DR=3.4*;MPTP cs DR=>80
CC(C)NCC(O)c1ccc(C2CCCC2)cc1 (stereo not drawn)	i	-9	5	-7	96*	-8	MPTP abs DR=16*;MPTP cs DR=>80
